# Screens: PubChem, National Center for Advancing Translational Sciences (NCATS)
# DRD3 antagonist – D3 dopamine receptor (human) antagonism. D3R cells, DiscoveRx beta-arrestin luminescence, antagonist mode; hits give low values. hit rate 2.5% among 360,000. AID 652054. P35462. max response, negative = inhibition, %; in the data active = max response below about -50%; inconclusive = no clear call, values can overlap the other calls; also: % is scaled to controls: 0 for no effect and ±100 for the full control effect
#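 Cells expressing the human receptor were seeded at 1500 cells/well, incubated overnight at 37 degrees C in 5% CO2, then exposed to library compounds with dopamine controls for 90 minutes at 37 degrees C before luminescent detection.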
# ERG Ets-DNA blk – blocks human ERG Ets domain binding to DNA; P11308; fluorescence polarization, His-ERG Ets domain / labelled DNA; Potency, µM (titrated, usually from 76.9 µM), without a hit: at the highest dose FP activity, negative = inhibition, usual class: inhibitors; hit rate 0.028% among 370,000; AID 624246; active = well fitted inhibition curve with a large enough effect in the polarisation, with a control signal flat; inconclusive = small, poorly fitted or top-dose-only effect, or effect the other way, or a change in a side signal; inactive = no such curve, though single readings can be large or run the other way; the % refers to the polarisation;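 also: polarization taken with two DNA probes labelled with fluorescein and Texas red; potency is read from the fitted curve at half-maximal effect; % of control where 0% means no effect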
#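 His-tagged ERG Ets domain (1 uM in the protein solution; 300mM KCl, 50mM Tris-HCl, 1mM EDTA, 1mM DTT, pH 7.5) received compound, then a probe mix of 5 nM fluorescein-DNA and 100nM Texas-615-DNA. Fluorescence polarization was read for both dyes.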
# D1 ag – activates the human D1 dopamine receptor. P21728. HEK293 T-REx D1 cells, calcium flux, agonist mode. activation, % at 2 µM. hit rate 1% among 360,000. AID 504660; in the data active = activation above about 30%; also: 0% is about no effect
# Target sequence (P21728 whole entry, looked up): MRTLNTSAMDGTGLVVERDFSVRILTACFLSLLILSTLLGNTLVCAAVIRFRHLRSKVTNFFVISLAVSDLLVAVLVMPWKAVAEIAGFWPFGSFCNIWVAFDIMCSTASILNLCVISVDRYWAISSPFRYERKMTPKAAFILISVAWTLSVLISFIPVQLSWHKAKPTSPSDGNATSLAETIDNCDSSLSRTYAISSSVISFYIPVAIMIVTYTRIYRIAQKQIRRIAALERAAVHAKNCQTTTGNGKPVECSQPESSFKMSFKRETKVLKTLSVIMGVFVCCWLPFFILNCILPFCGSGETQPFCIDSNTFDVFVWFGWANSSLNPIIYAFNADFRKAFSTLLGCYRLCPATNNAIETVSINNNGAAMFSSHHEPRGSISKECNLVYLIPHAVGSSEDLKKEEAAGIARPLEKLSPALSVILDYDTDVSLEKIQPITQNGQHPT
#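 Tetracycline-induced HEK293 TREx D1 cells, force-coupled to calcium signalling, were dye-loaded with a no-wash calcium kit. Compound was pin-added after a 10 s baseline. Fluorescence was read kinetically at 1 cycle/s for 180 s, with calcium rises flagged as agonism.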
# D3 ag – activates the human D3 dopamine receptor. hit rate 0.58% among 410,000. AID 652048. D3R DiscoveRx beta-arrestin cells, luminescence, 90 min. max activation, %. P35462; in the data active = max activation above about 30%; also: 0% is about no effect
#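 Agonist-mode cell screen: cells plated at 1500/well and incubated overnight at 37 °C, then exposed to library compounds for 90 min at 37 °C. Detection reagent was added for 30–60 min at room temperature, and luminescence was read.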
# D1 potentiator – human D1 dopamine receptor positive modulation | hit rate 0.036% among 360,000 | P21728 | potentiation, % at 10 µM | AID 504651 | HEK293 TREx D1 cells, calcium flux, dopamine EC20 potentiation; in the data active = potentiation above about 30%; also: 0% is about no effect
# D1 antag – human D1 dopamine receptor antagonism; P21728; HEK293 TREx D1 cells, calcium flux, dopamine EC80; hits give low values; activity change, negative = inhibition, % at 10 µM; hit rate 3.2% among 360,000; AID 504652; in the data active = activity change below about -30%; also: % is scaled to controls: 0 for no effect and ±100 for the full control effect
#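 Allosteric or orthosteric antagonism assessed as attenuation of the calcium response to EC80 dopamine, added 180 s after compound, in induced HEK293 Trex D1 cells loaded with no-wash calcium dye.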
# * = called active by the depositor; ? = inconclusive; nt = no result shown; [ ] = another dose, or the depositor's remark. Sampled rows, rich in hits. Any-hit rate of the full collection: about 6.1%.
SMILES,DRD3 antagonist,ERG Ets-DNA blk,D1 ag,D3 ag,D1 potentiator,D1 antag
CC(C)(C)c1ccccc1OCC(O)CN1CCN(c2ccccn2)CC1 (stereo not drawn),?,1.6%,7.3,1.1,-0.1,-1.8
COC(=O)c1c(-c2ccc(OC)cc2)sc2cc3c(cc12)OCO3,97.6,-4.3%,7.7,18.9,-3.0,nt
O=C(NC(=S)N1CC=CCC1)c1ccccc1,22.7,nt,nt,-0.2,nt,nt
CN(C)c1ccc(-n2cc3c(=O)n(C)c(=O)n(C)c3c2)cc1,37.8,-13.5%,1.2,2.5,-4.8,1.6
CCC1CCCCN1S(=O)(=O)c1ccccc1[N+](=O)[O-] (stereo not drawn),-3.1,-8.0%,1.3,0.5,-2.1,-2.2
CC(C)(C)CC(C)(C)NCC(O)COc1c(F)cc(Br)cc1F (stereo not drawn),?,-5.8%,39.4*,-9.6,-8.1,6.7
CC(C)n1cnc2c(N(C)c3ccccc3)nc(N(CCN(C)C)Cc3ccccc3)nc21,-69.8*,-9.3%,28.1,-43.8,0.5,-104.0*
CCc1ccc(N2CCN(CCNC(=O)Nc3ccc(OC)cc3)CC2)cc1,8.1,0.4%,1.8,1.4,16.3,3.3
Cc1ccc(OCCNC(=O)c2cccc(Oc3ccc(C(F)(F)F)cc3[N+](=O)[O-])c2)cc1,1.3,-10.3%,44.5*,0.3,-5.8,-3.7
CS(=O)(=O)Oc1ccc2c(c1)O/C(=C\c1cccnc1)C2=O,4.0,1.3%,1.6,19.3,1.1,0.6
O=C1N/C(=N\S(=O)(=O)c2ccccc2)S/C1=C\c1cc([N+](=O)[O-])ccc1O,-25.0,42.2%,167.6*,-16.2,-2.6,7.0
COc1cc(OC)cc(C(=O)OCC(=O)Nc2nnc(-c3ccccc3)o2)c1,10.4,11.1%,nt,-0.5,nt,nt
Cc1ccc(OCc2cc(C(=O)NC(C)Cc3cnccn3)no2)cc1C (stereo not drawn),-2.3,-12.3%,3.3,-4.5,4.7,-39.7*
CCOCCOC(=O)C1=C(C)N(C)C(=O)NC1c1cc(Cl)c(O)c(OCC)c1 (stereo not drawn),-18.3,8.9%,0.4,-5.7,3.4,0.6
COc1ccc(NC(=O)CN2CCN(CC(=O)Nc3ccccc3OC)CC2)c(OC)c1,3.0,-1.9%,0.0,4.1,-2.8,-2.0
CCN(CC)c1ccc(C2C(C(=O)OC)=C(C)NC(C)=C2C(=O)OC)cc1,-51.4*,0.3%,2.5,-2.0,0.9,-4.8
COc1ccccc1Nc1nc(-c2sc(NC(=O)c3ccco3)nc2C)cs1,-5.8,5.1%,2.5,0.1,2.6,-7.3
Cc1ccccc1NS(=O)(=O)c1ccc(C(=O)N2CCN(c3ccccc3O)CC2)cc1,46.4,4.6%,8.5,24.5,-11.6,-7.2
COC(=O)CN1C(c2cccc(Cl)c2)=Nc2ccc(Cl)cc2C1c1ccccc1 (stereo not drawn),-5.4,1.0%,10.9,-5.8,4.2,12.0
O=S(=O)(c1ccc(SCc2ccccc2F)nc1)N1CCCC1,-1.5,3.4%,13.3,-6.2,nt,-34.1*
CN(C)c1ccc(/C=C/C(=O)c2cccc(Br)c2)cc1,7.6,?,771.9*,-17.3,-10.7,-75.2*
CC(=O)c1ccc(NC(=O)c2cccc(N3C(=O)c4ccccc4C3=O)c2)cc1,0.0,-3.8%,2.1,-6.3,-0.4,-31.5*
Cc1cccc(-c2nc(C#N)c(NCc3ccco3)o2)c1,-4.5,-0.5%,1.3,2.6,0.5,-31.0*
C=C1CCN([C@@H](Cc2ccccc2)C(=O)NCc2ccccc2)S(=O)(=O)c2ccccc21,46.7,-3.2%,nt,0.3,nt,nt
O=C(CCN1CCN(c2ccccc2)CC1)Nc1ccccc1F,?,-2.4%,-0.8,33.8*,-8.6,-7.9
SMILES,DRD3 antagonist,ERG Ets-DNA blk,D1 ag,D3 ag,D1 potentiator,D1 antag
COc1ccc(N/C(=N/c2nc(C)cc(C)n2)NC(=O)c2ccccc2)cc1,9.4,14.2%,0.0,0.6,-13.9,-59.4*
COc1ccc(Nc2cc(C)nc(NCc3ccccc3)n2)cc1,-29.5,12.2%,17.8,-13.4,-2.8,1.2
NNC(=O)CN1C(c2ccc(Br)cc2)=Nc2ccc(Br)cc2C1c1ccccc1 (stereo not drawn),-55.0*,20.3%,2.1,-48.9,-1.2,15.1
CCOCC(=O)Nc1nnc(C2CCCCC2)s1,-7.9,5.3%,-2.0,-4.5,-6.7,-35.8*
Cc1cc2ccc3ccccc3c2cc1CN(C)C,-22.1,-3.7%,15.3,-15.7,-5.2,-42.5*
O=[N+]([O-])c1ccc(CN2CCSCC2)cc1,-15.7,10.2%,3.8,-2.9,-11.3,-32.8*
Cc1cc(N/N=C/c2ccc(O)cc2)c2cccc(C)c2n1,-72.4*,9.2%,0.4,-8.0,0.2,5.0
COc1ccc(-c2cn3c(C)c(C(=O)Nc4cccc(C)n4)sc3n2)cc1,28.4,1.2%,1.3,11.6,-4.3,-59.1*
O=C(Nc1ccc2c(c1)OCCO2)C1CCN(C(=O)c2ccc([N+](=O)[O-])cc2)CC1,3.3,2.8%,2.8,-0.6,-8.4,-31.2*
COc1cccc(C(=O)Nc2ccc3c(c2)CCCN3C(=O)c2cccs2)c1OC,5.7,-0.9%,1.2,11.3,8.1,-13.8
COc1ccc(OC)c2sc(N(CCN(C)C)C(=O)/C=C/c3cccs3)nc12,-20.0,15.2%,2.4,-20.0,1.0,7.0
N#Cc1nc(COc2ccccc2F)oc1NCCc1ccccc1,-20.6,-4.9%,-1.8,-4.5,-8.8,-1.1
O=C(CSc1ncn(-c2ccccc2)n1)N1CCN(c2ccccc2)CC1,24.5,6.4%,2.1,0.3,4.8,13.1
CCCCc1cc(=O)oc2cc(OCC(=O)NC3CCN(Cc4ccccc4)CC3)ccc12,-53.7*,3.6%,5.9,-15.5,-3.3,12.7
COc1ccc(Cn2c(O)c(C=Nc3ccccc3)c3ccccc3c2=O)cc1,-1.5,2.2%,1.4,-5.0,-0.4,-6.4
CCOC(=O)c1oc2ccc(S(=O)(=O)n3nc(-c4ccc(OC)cc4)cc3N)cc2c1C,22.3,?,5.5,18.0,0.9,6.7
CC(NC(=O)c1cc(Br)ccc1Cl)c1ccccc1 (stereo not drawn),42.5,-9.4%,0.2,1.1,-5.9,-45.7*
COc1ccc(C(CNC(=O)c2cccc(NC(=O)c3cccs3)c2)N2CCCC2)cc1 (stereo not drawn),-81.6*,-5.1%[15.4 µM],2.3,-18.0,-2.3,11.6
Cc1ccc(S(=O)(=O)N2CCCCC2)cc1NC(=O)COC(=O)C1CC2C=CC1C2 (stereo not drawn),0.0,6.9%,1.2,14.6,1.1,-4.7
